The record followed here is PubChem BioAssay (NCATS).

In test [1] the target is Glutathione peroxidase 1 (Homo sapiens) (UniProt P07203). The test can be described thus: Primary qHTS Assay for Inhibitors of Recombinant Selenoprotein Glutathione Peroxidase 1 (GPX1) (AID 1845191). Further: potency means the concentration at half of the fitted maximal effect; nearly all actives have a fitted effect of over 65% in size. In outline: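 10 nM GPX1 + cpd, 30 min RT; start w/ 1 mM GSH, 0.5 mM cumene hydroperoxide, 0.5 mM NADPH, 100 nM GR, 0.01% BSA; buffer 50 mM Tris-HCl pH 7.5, 2 mM EDTA, 150 mM NaCl; Fl 340/450, 0 & 15 min.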
For orientation: In qHTS, concentration-response curves come from the screen itself.

For test [2], the target named is Luciferin 4-monooxygenase (Photinus pyralis) (UniProt P08659). The test can be described thus: Primary firefly luciferase (FLuc) qHTS assay for identification of artifact compounds. (AID 1845220). Further: nearly all actives have a fitted effect of over 60% in size.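 On activity change, negative = inhibition: series mostly up to about 54 µM; plate controls were DMSO vehicle for no effect and no enzyme for full effect.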 In a few lines:
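Compounds sat 15 min at room temperature with 10 uM luciferin and 10 uM ATP (pH 7.6 Tris acetate). Firefly luciferase (10 nM final) was then added, and luminescence was read 5 min later. Data normalized to no-enzyme and DMSO controls were Hill-fitted.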

Test [3] can be described thus: Primary fluorescence-based thiol-reactive (MSTI) qHTS assay for identification of artifact compounds. (AID 1845221). Further: nearly all actives have a fitted effect of over 65% in size. Further: potency means the concentration at half of the fitted maximal effect.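 On activity change, negative = thiol reactive: series mostly up to about 54 µM; thiol-reactive compounds lower the probe fluorescence signal.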 In a few lines: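 One-hour, room-temperature, dark incubation of compound with 4 uM MSTI in PBS (pH 7.4, 2% DMSO) precedes a fluorescence read at 525 nm excitation, 598 nm emission; Hill-equation fitting yields concentration-response values.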
Test [4] in a line: Primary redox qHTS assay for identification of artifact compounds. (AID 1845223).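 Further: 0% = DMSO and 100% = reference compound.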 In outline: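 Amplex Red (25 uM) and HRP (250 mU/mL) in HBSS, with compounds for 15 min, then 250 uM DTT for 30 min, room temperature, dark. Fluorescence 525/598 nm read; normalized to DMSO and 10 uM DA3003; Hill fit.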
For test [5], the target named is Phospholipid hydroperoxide glutathione peroxidase GPX4 (Homo sapiens) (UniProt P36969). The test can be described thus: Primary qHTS Assay for Inhibitors of Recombinant Selenoprotein Glutathione Peroxidase 4 (GPX4) (AID 1845192). Further: nearly all actives have a fitted effect of over 65% in size. Further: potency means the concentration at half of the fitted maximal effect. On activity change, negative = inhibition: series mostly up to about 50 µM; on the % scale 0 is the no-effect control and ±100 the full control effect. In outline:
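NADPH consumption, followed by fluorescence at 340/450 nm between 0 and 15 min, reports GPX4 activity via coupled glutathione reductase (100 nM). Enzyme 200 nM was pre-exposed to compound 30 min; 0.5 mM cumene hydroperoxide and 1 mM GSH served as substrates.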

The subject of test [6] is Nanoluciferase (engineered Oplophorus gracilirostris luciferase). The test can be described thus: Primary Nanoluciferase (NLuc) qHTS assay for identification of artifact compounds. (AID 1845222).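 Further: series mostly up to about 54 µM; 0% = DMSO and -100% = no enzyme.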 In outline:
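Luminescence from secreted NLuc (filtered, 1:55-diluted S16 cell medium) read 5 min after Nano-Glo substrate; compounds preincubated 15 min, RT. Hill fits of inhibition normalized to DMSO and no-enzyme.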

Structures are written as SMILES. Unmarked numbers belong to inactive results. Inconclusive results are not listed. Active and inactive are the calls of the source. The call rests on the fitted dose curve; in most records, active means well fitted curve in the direction sought with a large enough effect; inconclusive means small, poorly fitted or top-dose-only effect, or another doubt; inactive means no such curve, though single readings can be large; an effect the other way counts as inactive or inconclusive.

Phospholipid hydroperoxide glutathione peroxidase GPX4 (Homo sapiens), sequence (P36969 whole entry, looked up): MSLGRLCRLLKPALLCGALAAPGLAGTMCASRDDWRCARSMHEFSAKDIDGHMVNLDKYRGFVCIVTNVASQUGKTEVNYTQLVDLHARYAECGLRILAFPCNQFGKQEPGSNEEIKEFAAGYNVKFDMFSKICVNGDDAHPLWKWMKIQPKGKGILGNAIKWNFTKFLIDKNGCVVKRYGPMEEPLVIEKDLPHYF
Glutathione peroxidase 1 (Homo sapiens), sequence (P07203 whole entry, looked up): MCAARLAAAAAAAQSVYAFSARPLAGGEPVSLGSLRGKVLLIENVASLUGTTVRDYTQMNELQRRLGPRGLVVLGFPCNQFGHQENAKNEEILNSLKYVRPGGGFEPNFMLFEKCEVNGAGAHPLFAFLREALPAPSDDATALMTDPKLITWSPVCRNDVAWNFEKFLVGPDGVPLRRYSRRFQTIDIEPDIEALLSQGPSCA

Take `CNC(=S)NS(=O)(=O)c1cc(CCNC(=O)c2cc(Cl)ccc2OC)ccc1OC`: the Potency in test [1] is 12.8 µM (active). The Potency entry in test [2], in test [3] and in test [4] was “inactive” in each case.

On to `CC1=C2C(O)C(=O)OC(c3ccoc3)C2(C)CCC1O` (stereo not drawn), for which the Potency result in test [5], in test [2], in test [3], in test [6] and in test [4] was “inactive” each time.

On to `Cc1cn(C2C=CC(CO)O2)c(=O)[nH]c1=O` (stereo not drawn), for which the Potency entry in test [5], in test [2], in test [3], in test [6] and in test [4] was “inactive” throughout.

With `CN(C)C(=O)NC1CCC(CCN2CCN(c3cccc(Cl)c3Cl)CC2)CC1` (stereo not drawn), the Potency result in test [5] was “inactive”. Moreover, the activity change, negative = inhibition in test [2] is 2.95% [at 11.6 µM]. Also, the activity change, negative = thiol reactive in test [3] was 20.5% [at 11.5 µM]. For the same compound, the activity, negative = inhibition in test [6] was -1.17% [at 11.6 µM]. Further, the redox activity (% of DA3003) in test [4] was -4.67% [at 11.5 µM].

As for `CC(C)(F)C[C@@H](N[C@@H](c1ccc(-c2ccc(S(C)(=O)=O)cc2)cc1)C(F)(F)F)C(=O)NC1(C#N)CC1`, the Potency result in test [5], in test [2], in test [3], in test [6] and in test [4] was “inactive” throughout.

With `OCC1OC(Oc2cc(O)cc(/C=C/c3ccc(O)cc3)c2)C(O)C(O)C1O` (stereo not drawn), the Potency result in test [5], in test [2], in test [6] and in test [4] was “inactive” throughout. The Potency in test [3] is 2.93 µM (active).

As for `O=C(Nc1ccc(S(=O)(=O)Nc2nccs2)cc1)C(c1ccccc1)c1ccccc1`, the Potency result in test [5], in test [2], in test [3], in test [6] and in test [4] was “inactive” throughout.

For the compound `C[C@@H]1C(=O)O[C@H]2[C@@H](O)C34[C@H]5C[C@@H](C(C)(C)C)C36[C@@H](OC(=O)[C@@H]6O)O[C@@]4(C(=O)O5)[C@@]12O` (stereo partly drawn), the Potency entry in test [5], in test [2], in test [3], in test [6] and in test [4] was “inactive” throughout.

Regarding `Cc1c(CN2CCN(C(=O)C(C)O)CC2)sc2c(N3CCOCC3)nc(-c3cnc(N)nc3)nc12` (stereo not drawn), the Potency result in test [5], in test [2], in test [3], in test [6] and in test [4] was “inactive” throughout.

`CNC(=O)c1ccccc1Nc1nc(Nc2ccc3c(c2OC)CCCC(N2CCN(CCO)CC2)C3)ncc1Cl` (stereo not drawn): the Potency entry in test [5], in test [2], in test [3], in test [6] and in test [4] was “inactive” each time.

On to `CC(=O)O[C@@H]1[C@@H](O)[C@H](O[C@H]2CC[C@]34C[C@]35CC[C@]3(C)[C@@H]([C@@]6(C)CC[C@@H](C(C)(C)O)O6)[C@@H](O)C[C@@]3(C)[C@@H]5C[C@H](O[C@@H]3O[C@H](CO)[C@@H](O)[C@H](O)[C@H]3O)[C@H]4C2(C)C)OC[C@H]1O`, for which the Potency result in test [5], in test [2], in test [3] and in test [6] was “inactive” in each case.

`O=C(O)Cc1ccc2oc(-c3ccc(NC(=O)/C=C/c4ccc(Br)cc4)c(F)c3)nc2c1`: the Potency entry in test [5], in test [2], in test [3], in test [6] and in test [4] was “inactive” in each case.

As for `NC(=O)Nc1cc(-c2cccc(F)c2)sc1C(=O)NC1CCCNC1` (stereo not drawn), the Potency entry in test [5], in test [2], in test [3], in test [6] and in test [4] was “inactive” in each case.

As to `Cc1c(C(=O)Nc2ccc(N3CC(C)OC(C)C3)nc2)cccc1-c1ccc(OC(F)(F)F)cc1` (stereo not drawn), the Potency result in test [5], in test [2], in test [3], in test [6] and in test [4] was “inactive” in each case.

In the case of `C[C@@H]1C(=O)O[C@H](C)[C@H]1CC(=O)[C@](C)(O)[C@H]1CC[C@@]2(O)C3=CC(=O)[C@@H]4C[C@@H](O)[C@@H](O)C[C@]4(C)C3CC[C@]12C` (stereo partly drawn), the Potency result in test [5], in test [2], in test [3], in test [6] and in test [4] was “inactive” in each case.

Take `O=C1CC2(CCCC2)[C@H](O)C(=O)N1CCCCN1CCN(c2ncccn2)CC1`: the Potency entry in test [5], in test [2], in test [3], in test [6] and in test [4] was “inactive” throughout.

Consider `COc1cc2oc(-c3ccc(O)cc3O)cc2c(OC)c1CC=C(C)C`, for which the Potency result in test [5], in test [2], in test [6] and in test [4] was “inactive” each time. Moreover, the Potency in test [3] was 6.56 µM (active).

Turning to `C=C1C(=O)OC2C1C(O)CC1(C)C(O)CCC(C=O)C21` (stereo not drawn), the Potency result in test [5], in test [2], in test [3], in test [6] and in test [4] was “inactive” each time.

As for `Cc1cc(Nc2nc(NC(C)c3ncc(F)cn3)ncc2Cl)n[nH]1` (stereo not drawn), the Potency entry in test [5], in test [2], in test [3], in test [6] and in test [4] was “inactive” in each case.

For `C[C@@H]1COCCN1c1cc(C2(S(C)(=O)=O)CC2)nc(-c2cccc3[nH]ccc23)n1`, in test [5], the Potency is 18 µM (active). The Potency entry in test [2], in test [3], in test [6] and in test [4] was “inactive” each time.

Turning to `COc1ccc2c(OC)c3ccoc3nc2c1OC`, the Potency entry in test [5], in test [2], in test [3], in test [6] and in test [4] was “inactive” throughout.

As for `C[C@@]12C[C@]3(O)O[C@H](O1)[C@]1(COC(=O)c4ccccc4)[C@H]3C[C@@]12O[C@@H]1O[C@H](CO)[C@@H](O)[C@H](O)[C@H]1O`, the Potency result in test [5], in test [2], in test [3], in test [6] and in test [4] was “inactive” throughout.

Regarding `C1CCC[C@H]2CCCN3CC[C@@H](CCCCCC[C@@H]4CCCN5CC[C@@H](CC1)O[C@@H]45)O[C@@H]23`, in test [5], the activity change, negative = inhibition is -4.98% [at 0.121 µM]. In test [2], the outcome was “inactive [at 0.0969 µM]”. Also, in test [3], the activity change, negative = thiol reactive is 0.0753% [at 0.0963 µM]. Further, the activity, negative = inhibition in test [6] was 2.4% [at 0.0969 µM]. Also, the redox activity (% of DA3003) in test [4] is -1.13% [at 0.0963 µM].

For `Cc1ccc(C(=O)N(CCCN)C(c2nc3cc(Cl)ccc3c(=O)n2Cc2ccccc2)C(C)C)cc1` (stereo not drawn), the Potency result in test [5], in test [2], in test [3], in test [6] and in test [4] was “inactive” each time.
